We go through 10 molecules from PubChem BioAssay.

Assay [1] in a line: inhibitors of TNFa-induced NFkB p65 translocation, primary screen, imaging, HUVEC, MLSMR starter and 10KST1 sets (AID 438;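 active = inhibition above 20% together with a positive visual image hit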;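 also: compound added about 3h40 before a 20 min TNFalpha stimulation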;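 as to inhibition: signal is the nuclear over cytoplasmic p65 intensity ratio per well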). Particulars: HUVEC TNFa-induced p65 nuclear translocation; cell count: measured here: nuclei count (cytotoxicity indicator), at 2.08 µM; inhibition: at 2 µM, stronger effect = higher value, 0% TNFa-plus-vehicle, 100% no-TNFa wells.
Assay [2] can be described thus: reduction of polyQ htt aggregates in cells – imaging, exon1htt(103Q)mCFP cells, high-content imaging, primary screen (AID 483;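 active = visual image review flags a hit and inhibition of aggregation exceeds 20%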;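 also: compound exposure lasted 3 days before fixation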;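 as to nuclei count: percent of the per-plate median nuclei count of sample wells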). Particulars: exon1htt(103Q)mCFP cell line, aggregate imaging, at 2 µM; inhibition of aggregation: stronger effect = higher value; nuclei count: measured here: cell count, toxicity.
A short description of assay [3]: endothelial E-selectin expression blockers – imaging, HUVEC, immunofluorescence, MLSMR starter and 10KST1 sets, primary screen (AID 487;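 active = visually confirmed hit in the image check and inhibition above 20%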;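 as to inhibition: signal is fraction of cell area covered by stained E-selectin grains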;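 as to nuclei count: 100% = median nuclei count of all wells on the same plate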). To be noted: HUVEC TNFalpha-induced E-selectin immunofluorescence imaging, at 2 µM; inhibition: stronger effect = higher value; nuclei count: measured here: cell number, toxicity.
Assay [4] has as its target Voltage-gated potassium channel subunit beta-2 (Rattus norvegicus) (UniProt P62483). Nature of the assay: inhibitors of rat Kvbeta2 reductase activity – biochemical, NADPH fluorescence, primary screen (AID 622;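 active = fluorescence slope higher than the sample average by over 3 SD, cut at about -0.22 in these data, passing the limit was not always enough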;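 also: slope of raw intensity against log time taken from 70 to 1610 s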). Particulars: recombinant KvBeta, 4-cyanobenzaldehyde reduction, at 10 µM, stronger effect = higher value.
For assay [5] the target is unchanged. In words: enhancers of rat Kvbeta2 NADPH turnover – biochemical, NADPH fluorescence, primary screen (AID 623;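 active = NADPH fluorescence slope more negative than the mean of all samples by about 3 SD, 99.7% confidence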;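 also: fluorescence intensity change per second fitted from 20 to 320 s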). To be noted: Recombinant KvBeta, NADPH fluorescence decrease slope, 10 min; at 10 µM; stronger effect = lower value.
Assay [6] has as its target Alpha-2C adrenergic receptor (Homo sapiens) (UniProt P18825). Nature of the assay: compounds altering alpha2C-coupled GIRK flux – cell-based, HEK293 alpha2C/GIRK1/2, thallium flux, primary screen (AID 624;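 active = fluorescence slope after compound addition differing from the mean of all screened samples at 99.7% confidence, in either direction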;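 also: slope of fluorescence ratio to pre-addition baseline per second over 15 to 24 s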). To be noted: thallium flux BTC fluorescence, at 10 µM, actives lie on both sides.
Assay [7] in a line: blockers of RIG-like receptor reporter activation – cell-based, Sendai virus stimulus, luciferase, 10K MLSCN set, TLR/RLR signaling modifier project, primary screen (AID 602276).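 Also: firefly luciferase from ISG56 promoter only with Renilla not read in this screen; 0% = Sendai virus plus DMSO and 100% = medium plus DMSO without virus.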 To be noted: HEK293 RL24 IRF3 luciferase reporter, at 10 µM, stronger effect = higher value.
The nature of assay [8]: TLR3 IRF3 reporter activation blockers – cell-based, poly I:C stimulus, luciferase, 10K MLSCN set, primary screen (AID 602277;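 active = inhibition of the reporter signal at or above 50%; inactive = inhibition below 50%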). Particulars: HEK293-TLR3 RL24 IRF3 luciferase reporter, at 10 µM, stronger effect = higher value.

SMILES strings stand for the structures. Activity calls are given as the source filed them.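 The calls were made as follows, unless noted: active = inhibition at or above 50% at 10 µM; inactive = inhibition below 50%.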

Chain of Alpha-2C adrenergic receptor (Homo sapiens) (P18825 whole entry, looked up): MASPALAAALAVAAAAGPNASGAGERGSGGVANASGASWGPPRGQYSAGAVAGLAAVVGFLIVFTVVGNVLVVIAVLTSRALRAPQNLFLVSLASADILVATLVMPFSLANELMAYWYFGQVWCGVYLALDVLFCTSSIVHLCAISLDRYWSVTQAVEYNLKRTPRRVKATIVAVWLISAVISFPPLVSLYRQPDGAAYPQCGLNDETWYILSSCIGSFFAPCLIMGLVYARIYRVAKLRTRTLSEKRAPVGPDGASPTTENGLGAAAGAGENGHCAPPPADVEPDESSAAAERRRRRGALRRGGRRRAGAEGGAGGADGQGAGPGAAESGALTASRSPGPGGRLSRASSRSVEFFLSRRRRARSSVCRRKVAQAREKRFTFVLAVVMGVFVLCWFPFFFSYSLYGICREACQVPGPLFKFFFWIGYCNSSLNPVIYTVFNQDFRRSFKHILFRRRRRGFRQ
Chain of Voltage-gated potassium channel subunit beta-2 (Rattus norvegicus) (P62483 whole entry, looked up): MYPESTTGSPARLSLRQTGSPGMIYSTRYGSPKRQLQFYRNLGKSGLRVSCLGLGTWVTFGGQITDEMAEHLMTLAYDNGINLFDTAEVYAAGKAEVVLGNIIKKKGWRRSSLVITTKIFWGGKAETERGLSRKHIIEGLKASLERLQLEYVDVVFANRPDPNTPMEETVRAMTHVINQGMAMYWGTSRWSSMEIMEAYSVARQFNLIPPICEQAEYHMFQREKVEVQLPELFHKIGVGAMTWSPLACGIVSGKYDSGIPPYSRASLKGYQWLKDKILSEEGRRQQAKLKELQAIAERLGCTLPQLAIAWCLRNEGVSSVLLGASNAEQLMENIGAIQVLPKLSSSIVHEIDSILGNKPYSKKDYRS

As for `CCOC(=O)c1sc2nc(NC(=O)C3CCCCC3)sc2c1C`, the cell count in assay [1] is 570. Moreover, the inhibition in assay [1] was -0.8% (inactive); in assay [3], 19.5% (inactive); in assay [7], -10.3% (inactive); in assay [8] it was -9.22% (inactive). Further, in assay [2], the inhibition of aggregation is 4.6% (inactive). Moreover, the values for the nuclei count in assay [2] and in assay [3] were 92.9% and 96%, respectively. The fluorescence slope in assay [4] is -0.533 (inactive). In assay [5], the NADPH fluorescence slope was -2.5e-05 (inactive). For the same molecule, the slope in assay [6] was 0.00612 (inactive).

With `Cc1cccc(-n2c(=O)cc(N3CCN(c4ccc(F)cc4)CC3)[nH]c2=O)c1`, in assay [1], the cell count came to 605. For the same molecule, the inhibition in assay [1] was 0% (inactive); in assay [3], 15.8% (inactive); in assay [7], -5.09% (inactive); in assay [8], -5.41% (inactive). For the same molecule, the inhibition of aggregation in assay [2] is 15.8% (inactive). Further, the figures for the nuclei count in assay [2] and in assay [3] were 50.1% and 83.6%, respectively. Moreover, the fluorescence slope in assay [4] is -0.448 (inactive). In addition, the NADPH fluorescence slope in assay [5] was -2.5e-05 (inactive). For the same molecule, the slope in assay [6] is 0.00544 (inactive).

Take `O=C(Sc1nnnn1C1CCCCC1)c1cccs1`: the cell count in assay [1] was found to be 242. Also, the inhibition in assay [1] was 13.8% (inactive); in assay [3], -291% (inactive); in assay [7] it was 15.9% (inactive); in assay [8], 13.5% (inactive). Also, the inhibition of aggregation in assay [2] is 7.4% (inactive). For the same molecule, the nuclei count was 91.3% in assay [2] and 129% in assay [3]. Moreover, the fluorescence slope in assay [4] is -0.317 (inactive). Further, the NADPH fluorescence slope in assay [5] was 1.5e-05 (inactive). Moreover, in assay [6], the slope is 0.00618 (inactive).

As for `CCN(CC)CCn1c(=N)n(CCO)c2ccccc21`, the cell count in assay [1] was 592. Moreover, the inhibition in assay [1] is 0.2% (inactive); in assay [3], -30.1% (inactive); in assay [7], 7.52% (inactive); in assay [8] it was 39.8% (inactive). In addition, the inhibition of aggregation in assay [2] was 19.1% (inactive). The nuclei count in assay [2] came out at 95.6%; in assay [3] it was 91.5%. Further, in assay [4], the fluorescence slope is -0.376 (inactive). In addition, the NADPH fluorescence slope in assay [5] was 1.5e-05 (inactive). In addition, the slope in assay [6] was 0.00357 (inactive).

`CCOC(=O)CNC(=O)CSc1nc(N(C)C)nc(N2CCOCC2)n1`: the cell count in assay [1] came to 580. For the same molecule, the inhibition in assay [1] is 5.1% (inactive); in assay [3], -71.8% (inactive); in assay [7], 18.7% (inactive); in assay [8], 26.3% (inactive). In addition, the inhibition of aggregation in assay [2] is -7.9% (inactive). The nuclei count came to 110% in assay [2] and 111% in assay [3]. Moreover, in assay [4], the fluorescence slope is -0.517 (inactive). In assay [5], the NADPH fluorescence slope was -4e-05 (inactive). Moreover, the slope in assay [6] was 0.00497 (inactive).

On to `O=C(CCS(=O)(=O)c1cc(Br)cc2c1N(C(=O)C1CC1)CC2)NCC1CCCO1` (stereo not given), for which the cell count in assay [1] worked out at 415. In addition, the inhibition is -0.6% (inactive) in assay [1], -15.8% (inactive) in assay [3], 12.5% (inactive) in assay [7] and -10.9% (inactive) in assay [8]. In assay [2], the inhibition of aggregation is -16.1% (inactive). Besides, the nuclei count in assay [2] was found to be 105%; in assay [3], 85.8%. Moreover, the fluorescence slope in assay [4] is -0.314 (inactive). For the same molecule, the NADPH fluorescence slope in assay [5] was -1.2e-05 (inactive). In addition, the slope in assay [6] is 0.00703 (inactive).

For the molecule `CN(C)S(=O)(=O)NC(c1ccccc1)c1ccccc1`, in assay [1], the cell count was determined as 671. The inhibition in assay [1] was 5.8% (inactive); in assay [3], 14.6% (inactive); in assay [7], 20.5% (inactive); in assay [8], 21.8% (inactive). In addition, in assay [2], the inhibition of aggregation is 3.3% (inactive). Moreover, the nuclei count in assay [2] was 102%; in assay [3] it was 99.9%. For the same molecule, the fluorescence slope in assay [4] was -0.413 (inactive). In addition, in assay [5], the NADPH fluorescence slope was -3.1e-05 (inactive). The slope in assay [6] was 0.00605 (inactive).

On to `S=c1[nH]nc(-c2cccc(Br)c2)o1`, for which, in assay [1], the cell count was found to be 242. Besides, the inhibition in assay [1] was 12.7% (inactive); in assay [3], -57.8% (inactive); in assay [7], 4.14% (inactive); in assay [8], 8.86% (inactive). The inhibition of aggregation in assay [2] was 15.6% (inactive). Further, the values for the nuclei count in assay [2] and in assay [3] were 110% and 120%, respectively. Further, in assay [4], the fluorescence slope is -0.361 (inactive). Also, the NADPH fluorescence slope in assay [5] was 1.9e-05 (inactive). For the same molecule, in assay [6], the slope was 0.0039 (inactive).

Consider `O=C(NC1CCCCC1)c1cc2nc(-c3ccco3)cc(C(F)(F)F)n2n1`, for which the cell count in assay [1] is 455. Besides, the inhibition was -5.7% (inactive) in assay [1], -46% (inactive) in assay [3], 10.5% (inactive) in assay [7] and 10.6% (inactive) in assay [8]. Also, the inhibition of aggregation in assay [2] is 12.4% (inactive). The nuclei count in assay [2] was found to be 92.7%; in assay [3], 156%. The fluorescence slope in assay [4] was -0.218 (inactive). Moreover, in assay [5], the NADPH fluorescence slope was -5.6e-05 (inactive). In addition, in assay [6], the slope is 0.00549 (inactive).

Regarding `O=C(NC1CC1)c1cccc(Nc2ccc(-c3ccc4c(c3)OCCO4)nn2)c1`, the cell count in assay [1] came to 336. Also, the inhibition in assay [1] is -1.6% (inactive); in assay [3], -177% (inactive); in assay [7], -75.9% (inactive); in assay [8] it was -132% (inactive). In assay [2], the inhibition of aggregation is -55% (inactive). Besides, the nuclei count in assay [2] was 106%; in assay [3], 126%. Moreover, the fluorescence slope in assay [4] is -0.358 (inactive). Moreover, the NADPH fluorescence slope in assay [5] was -2.6e-05 (inactive). Also, the slope in assay [6] is 0.00455 (inactive).
